Here are results for three molecules from PubChem BioAssay (EPA / NIEHS).

What all share (conditions): mRNA level, 48 h; actives raise or lower the signal
Read-out in assay [1]: BCL2L11 (gene 10018)
Nature of the assay: LTEA_HepaRG_BCL2L11: Life Technologies and Expression Analysis (LTEA) Assay for Bcl-2 (BCL2L11) gene using HepaRG (AID 2283473). An outline of the steps: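 HepaRG, 48 h exposure, 8-pt half-log series from 100 uM in 0.5% DMSO, duplicates; qRT-PCR (Fluidigm TaqMan) for BCL2L11, housekeeping-normalized; bidirectional curve fit relative to DMSO baseline.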

Read-out in assay [2]: Apolipoprotein A-V (APOA5) gene, APOA5 (gene 116519)
Nature of the assay: LTEA_HepaRG_APOA5: Life Technologies and Expression Analysis (LTEA) Assay for Apolipoprotein A-V (APOA5) gene using HepaRG (AID 2283474). An outline of the steps:
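HepaRG, 48 h chemical exposure in serum-free induction medium, 8-pt half-log series (top 100 uM), 0.5% DMSO vehicle, duplicates. Readout: APOA5 mRNA by qRT-PCR, housekeeping-normalized; bidirectional fit vs DMSO baseline.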

Read-out in assay [3]: Apoptosis regulator Bcl-2 (Homo sapiens) (UniProt P10415)
In words: LTEA_HepaRG_BCL2: Life Technologies and Expression Analysis (LTEA) Assay for Bcl-2 gene using HepaRG (AID 2283475). In outline:
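qRT-PCR of BCL2 transcript, normalized to three housekeeping genes (ACTB, GAPDH, POLR2A), after 48 h chemical exposure of HepaRG cells; concentrations top 100 uM with half-log dilutions, 0.5% DMSO vehicle, duplicates; changes up or down fitted relative to vehicle.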

Read-out in assay [4]: Bcl-2 (BID) gene, BID (gene 637)
Nature of the assay: LTEA_HepaRG_BID: Life Technologies and Expression Analysis (LTEA) Assay for Bcl-2 (BID) gene using HepaRG (AID 2283476). An outline of the steps:
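Duplicate 48 h treatments of HepaRG cells in serum-free induction medium spanned 100 uM downward in half-log steps, 0.5% DMSO. Transcript change quantified by qRT-PCR against three housekeeping genes, fitted up or down versus DMSO.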

Read-out in assay [5]: Caspase-3 (Homo sapiens) (UniProt P42574)
In words: LTEA_HepaRG_CASP3: Life Technologies and Expression Analysis (LTEA) Assay for cysteine-aspartic acid protease (CASP3) using HepaRG (AID 2283477). An outline of the steps: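 HepaRG, 48 h exposure, 8 conc. (top 100 uM, half-log steps, duplicate), 0.5% DMSO vehicle; qRT-PCR of CASP3 transcript, housekeeping-normalised (ACTB/GAPDH/POLR2A); bidirectional curve fit vs DMSO baseline.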

Read-out in assay [6]: Cytochrome P450 (CYP24A1), CYP24A1 (gene 1591)
Nature of the assay: LTEA_HepaRG_CYP24A1: Life Technologies and Expression Analysis (LTEA) Assay for Cytochrome P450 (CYP24A1) using HepaRG (AID 2283478). An outline of the steps: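 qRT-PCR read-out: CYP24A1 transcript levels normalized to three housekeeping genes, bidirectional curve fits against 0.5% DMSO baseline. Human HepaRG cells treated 48 h with chemicals at eight concentrations from 100 uM in half-log steps.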

Read-out in assay [7]: Cytochrome P450 (CYP1A2), CYP1A2 (gene 1544)
Nature of the assay: LTEA_HepaRG_CYP1A2: Life Technologies and Expression Analysis (LTEA) Assay for Cytochrome P450 (CYP1A2) using HepaRG (AID 2283479). An outline of the steps: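 HepaRG, 48 h exposure, top 100 uM, half-log 8-pt, 0.5% DMSO vehicle, duplicates. Readout: TaqMan qRT-PCR of CYP1A2 mRNA, housekeeping-normalized (ACTB/GAPDH/POLR2A). Gain/loss fit relative to DMSO baseline.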

Read-out in assay [8]: cysteine-aspartic acid protease (CASP8), CASP8 (gene 841)
In words: LTEA_HepaRG_CASP8: Life Technologies and Expression Analysis (LTEA) Assay for cysteine-aspartic acid protease (CASP8) using HepaRG (AID 2283480). In outline: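 Concentration-response in duplicate up to 100 uM (half-log steps, 0.5% DMSO) on differentiated HepaRG cultures for 48 h. Expression change of CASP8 mRNA is determined by TaqMan qRT-PCR with housekeeping-gene normalization.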

Read-out in assay [9]: Cytochrome P450 (CYP2B6), CYP2B6 (gene 1555)
Nature of the assay: LTEA_HepaRG_CYP2B6: Life Technologies and Expression Analysis (LTEA) Assay for Cytochrome P450 (CYP2B6) using HepaRG (AID 2283481). In outline:
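Read-out is CYP2B6 mRNA by TaqMan qRT-PCR, normalized to three housekeeping genes and fitted bidirectionally against 0.5% DMSO baseline. Human HepaRG cells received test chemicals for 48 h, top concentration 100 uM, half-log dilutions.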

Read-out in assay [10]: Cytochrome P450 2C19 (Homo sapiens) (UniProt P33261)
In words: LTEA_HepaRG_CYP2C19: Life Technologies and Expression Analysis (LTEA) Assay for CYP2C19 using HepaRG (AID 2283482). An outline of the steps: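 HepaRG, 48 h chemical exposure, 8-pt half-log series from 100 uM in 0.5% DMSO, duplicates. Readout: CYP2C19 mRNA by TaqMan qRT-PCR, housekeeping-normalized. Bidirectional fit vs DMSO baseline; phenobarbital 1mM as induction control.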

Read-out in assay [11]: CYP2C8 (gene 1558)
In words: LTEA_HepaRG_CYP2C8: Life Technologies and Expression Analysis (LTEA) Assay for CYP2C8 using HepaRG (AID 2283483). An outline of the steps:
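This is a transcriptional endpoint in HepaRG cultures: 48 h exposure, highest concentration 100 uM. CYP2C8 mRNA is quantified by TaqMan qRT-PCR.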

Read-out in assay [12]: CYP2C9 (gene 1559)
In words: LTEA_HepaRG_CYP2C9: Life Technologies and Expression Analysis (LTEA) Assay for CYP2C9 using HepaRG (AID 2283484). An outline of the steps:
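Eight-point concentration-response (highest 100 uM, half-log dilutions) in HepaRG cells for 48 h; CYP2C9 expression by qRT-PCR normalized to ACTB, GAPDH, POLR2A. Bidirectional fit, DMSO baseline.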

Read-out in assay [13]: CYP2E1 (gene 1571)
In words: LTEA_HepaRG_CYP2E1: Life Technologies and Expression Analysis (LTEA) Assay for CYP2E1 using HepaRG (AID 2283485). An outline of the steps: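 CYP2E1 transcript measured by Fluidigm qRT-PCR against three housekeeping genes in human HepaRG cells treated 48 h (top 100 uM, half-log steps, 0.5% DMSO vehicle). Gain or loss fitted relative to DMSO baseline.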

Read-out in assay [14]: CYP4A11 (gene 1579)
In words: LTEA_HepaRG_CYP4A11: Life Technologies and Expression Analysis (LTEA) Assay for CYP4A11 using HepaRG (AID 2283486). An outline of the steps: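 CYP4A11 transcript levels were quantified by TaqMan qRT-PCR after HepaRG human liver cells were treated for 48 hours with test chemicals (top 100 uM, half-log dilutions, 0.5% DMSO). Gain or loss of signal was fitted relative to DMSO.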

Read-out in assay [15]: DNA damage-inducible transcript 3 (DDIT3), DDIT3 (gene 1649)
In words: LTEA_HepaRG_DDIT3: Life Technologies and Expression Analysis (LTEA) Assay for DNA damage-inducible transcript 3 (DDIT3) using HepaRG (AID 2283488). In outline:
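DDIT3 transcript was quantified by qRT-PCR with ACTB/GAPDH/POLR2A normalization after 48 h chemical treatment of differentiated HepaRG cells in 0.5% DMSO. Dosing was eight-point, half-log, top 100 uM, duplicate wells. Curves fitted bidirectionally versus DMSO.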

Read-out in assay [16]: Pro-epidermal growth factor (Homo sapiens) (UniProt P01133)
Nature of the assay: LTEA_HepaRG_EGF: Life Technologies and Expression Analysis (LTEA) Assay for Epidermal growth factor (EGF) using HepaRG (AID 2283489). In outline: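 qRT-PCR readout of EGF transcript after 48 h chemical exposure of HepaRG cells; eight concentrations from 100 uM down in half-log steps, duplicate wells, 0.5% DMSO vehicle. Bidirectional curve fitting against DMSO baseline.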

Read-out in assay [17]: Early growth response protein 1 (EGR1) transcription factor, EGR1 (gene 1958)
In words: LTEA_HepaRG_EGR1: Life Technologies and Expression Analysis (LTEA) Assay for Early growth response protein 1 (EGR1) transcription factor using HepaRG (AID 2283490). An outline of the steps:
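EGR1 expression change in human HepaRG after 48 h chemical exposure, assessed by housekeeping-normalized qRT-PCR; concentration-response up to 100 uM, fitted in both directions against DMSO controls.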

Read-out in assay [18]: Ezrin (EZR), EZR (gene 7430)
Nature of the assay: LTEA_HepaRG_EZR: Life Technologies and Expression Analysis (LTEA) Assay for Ezrin (EZR) using HepaRG (AID 2283491). An outline of the steps: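 Differentiated human HepaRG cells, 48 h after plating, were exposed in serum-free induction medium for 48 hours to eight half-log concentrations up to 100 uM in 0.5% DMSO. EZR mRNA was measured by TaqMan qRT-PCR, normalized to ACTB, GAPDH and POLR2A, and fitted bidirectionally against DMSO.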

Read-out in assay [19]: Cytochrome P450 3A7 (Homo sapiens) (UniProt P24462)
In words: LTEA_HepaRG_CYP3A7: Life Technologies and Expression Analysis (LTEA) Assay for CYP3A7 using HepaRG (AID 2283492). In outline: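 CYP3A7 transcript levels were read by TaqMan qRT-PCR on Fluidigm arrays after 48 h chemical exposure of human HepaRG cells, with housekeeping-gene normalisation. Eight half-log concentrations up to 100 uM in 0.5% DMSO were tested in duplicate.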

Read-out in assay [20]: Cytochrome P450 3A4 (Homo sapiens) (UniProt P08684)
Nature of the assay: LTEA_HepaRG_CYP3A4: Life Technologies and Expression Analysis (LTEA) Assay for CYP3A4 using HepaRG (AID 2283487). An outline of the steps:
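Differentiated HepaRG cells in serum-free induction medium exposed in duplicate for 48 h to 8 half-log concentrations up to 100 uM in 0.5% DMSO. CYP3A4 mRNA measured by qRT-PCR normalized to ACTB, GAPDH and POLR2A; bidirectional fit versus DMSO.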

Structures are written as SMILES. Activity calls are given as the source filed them. How the source made its calls: active means hit-call score of the fitted dose curve at least 0.9, where 1 is the maximum; inactive means score below 0.9.

Chain of Cytochrome P450 2C19 (Homo sapiens) (P33261 whole entry, looked up): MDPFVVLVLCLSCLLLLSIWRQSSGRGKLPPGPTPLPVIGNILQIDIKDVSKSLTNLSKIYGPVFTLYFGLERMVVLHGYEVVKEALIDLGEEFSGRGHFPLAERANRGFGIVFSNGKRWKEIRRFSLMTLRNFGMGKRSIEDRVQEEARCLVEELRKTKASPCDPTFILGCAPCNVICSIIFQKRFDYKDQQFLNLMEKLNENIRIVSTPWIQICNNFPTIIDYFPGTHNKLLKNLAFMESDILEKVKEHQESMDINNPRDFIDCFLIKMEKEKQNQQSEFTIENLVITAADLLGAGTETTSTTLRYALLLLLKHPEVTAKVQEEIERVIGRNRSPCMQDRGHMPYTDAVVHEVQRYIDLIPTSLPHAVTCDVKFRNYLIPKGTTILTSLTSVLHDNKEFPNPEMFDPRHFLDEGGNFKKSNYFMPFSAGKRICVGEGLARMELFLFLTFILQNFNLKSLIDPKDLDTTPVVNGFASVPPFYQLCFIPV
Chain of Cytochrome P450 3A7 (Homo sapiens) (P24462 whole entry, looked up): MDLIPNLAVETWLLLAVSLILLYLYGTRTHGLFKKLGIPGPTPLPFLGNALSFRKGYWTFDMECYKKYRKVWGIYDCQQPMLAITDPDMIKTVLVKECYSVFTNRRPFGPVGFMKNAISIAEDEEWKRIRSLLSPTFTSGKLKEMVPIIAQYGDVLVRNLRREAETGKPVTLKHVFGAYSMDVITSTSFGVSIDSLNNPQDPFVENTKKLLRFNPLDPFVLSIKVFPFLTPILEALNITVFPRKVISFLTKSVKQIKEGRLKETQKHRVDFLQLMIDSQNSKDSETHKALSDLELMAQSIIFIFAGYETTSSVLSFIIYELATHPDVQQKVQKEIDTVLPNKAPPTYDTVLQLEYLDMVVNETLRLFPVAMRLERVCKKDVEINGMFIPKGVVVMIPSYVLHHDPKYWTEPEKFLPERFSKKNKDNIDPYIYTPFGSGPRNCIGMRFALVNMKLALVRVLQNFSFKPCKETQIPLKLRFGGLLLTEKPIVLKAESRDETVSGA
Chain of Caspase-3 (Homo sapiens) (P42574 whole entry, looked up): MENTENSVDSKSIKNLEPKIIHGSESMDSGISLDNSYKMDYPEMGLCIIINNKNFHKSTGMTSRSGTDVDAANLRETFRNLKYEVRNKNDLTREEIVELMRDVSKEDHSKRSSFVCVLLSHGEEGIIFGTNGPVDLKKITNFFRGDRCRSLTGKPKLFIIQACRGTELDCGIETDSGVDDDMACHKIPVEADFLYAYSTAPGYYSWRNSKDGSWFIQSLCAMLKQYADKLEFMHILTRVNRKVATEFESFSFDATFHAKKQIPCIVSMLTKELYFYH
Chain of Apoptosis regulator Bcl-2 (Homo sapiens) (P10415 whole entry, looked up): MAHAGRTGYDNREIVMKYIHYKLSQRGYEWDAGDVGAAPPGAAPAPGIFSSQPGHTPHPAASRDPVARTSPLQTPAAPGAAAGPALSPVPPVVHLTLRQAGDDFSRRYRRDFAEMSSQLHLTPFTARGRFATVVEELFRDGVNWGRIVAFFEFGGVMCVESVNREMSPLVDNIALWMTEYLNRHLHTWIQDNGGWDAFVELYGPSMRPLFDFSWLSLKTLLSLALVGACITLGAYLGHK
Chain of Cytochrome P450 3A4 (Homo sapiens) (P08684 whole entry, looked up): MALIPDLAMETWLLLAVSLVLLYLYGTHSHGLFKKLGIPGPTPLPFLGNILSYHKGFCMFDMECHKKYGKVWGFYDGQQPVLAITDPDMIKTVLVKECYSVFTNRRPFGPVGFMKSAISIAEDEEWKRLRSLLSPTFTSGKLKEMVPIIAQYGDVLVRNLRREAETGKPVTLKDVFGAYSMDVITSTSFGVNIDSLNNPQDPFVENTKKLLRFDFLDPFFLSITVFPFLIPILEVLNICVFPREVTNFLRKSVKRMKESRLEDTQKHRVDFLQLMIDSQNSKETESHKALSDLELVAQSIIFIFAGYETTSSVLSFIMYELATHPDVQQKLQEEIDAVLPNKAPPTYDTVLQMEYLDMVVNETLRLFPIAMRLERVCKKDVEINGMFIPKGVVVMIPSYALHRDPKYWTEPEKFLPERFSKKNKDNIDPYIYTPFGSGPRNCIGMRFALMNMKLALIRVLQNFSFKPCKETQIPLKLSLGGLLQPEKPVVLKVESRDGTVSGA

For orientation: AC50 means the concentration giving half of the maximal activity seen. `Clc1ccc(C(c2ccc(Cl)cc2)C(Cl)Cl)cc1`: the call in assay [1], in [3], in assay [4], in assay [5], in [6] and in [7] was inactive. The outcome in assay [8], in assay [12], in assay [15], in [16], in assay [17] and in assay [18] was inactive. Moreover, the half-maximal activity concentration (AC50) in assay [2] is 60.5 µM (active); in [9], 2.87 µM (active); in assay [10], 7.66 µM (active); in assay [11], 12.7 µM (active); in assay [13], 52.5 µM (active); in assay [14] it was 50 µM (active). Also, the AC50 in assay [19] was 9.55 µM (active).
In the case of `OCCCl`, the result in assay [1], in assay [2], in assay [3], in [4], in assay [5] and in [6] was inactive. Besides, the outcome in [7], in assay [8], in assay [10], in assay [11], in [12] and in assay [13] was inactive. The molecule was classed as inactive in [14], in [20], in [15], in assay [16], in assay [17] and in assay [18]. Further, the molecule was classed as inactive in assay [19]. Further, the AC50 in assay [9] is 50 µM (active).
For `CC(C)(O)c1cnn2c(-c3ccc(F)c(-c4c(F)cccc4C#N)c3)cnc2n1`, the result in assay [1], in assay [2], in [3], in [4], in assay [5] and in [6] was inactive. For the same molecule, the molecule was classed as inactive in [8], in assay [11], in assay [15], in assay [16], in assay [17] and in [18]. Besides, the result in [19] was inactive. For the same molecule, the AC50 was 29.7 µM (active) in assay [7]; 0.705 µM (active) in assay [9]; 0.365 µM (active) in [10]; 0.291 µM (active) in assay [12]; 4.43 µM (active) in assay [13]; 1.51 µM (active) in assay [14].
